Source: PubChem BioAssay
In the library only some 21% were active in any assay of this set; here they are far more common.
FBPA Giardia inh: qHTS Assay for Inhibitors of Fructose-1,6-bisphosphate Aldolase from Giardia Lamblia | A8B2U2 | purified Giardia FBPA | Potency, µM (top dose mostly 59.6 µM), most hits filed as inhibitors | 290,000 compounds, 0.71% hits | AID 2451, 2010; further: nearly all actives have a fitted effect of over 55% in size
Target sequence (A8B2U2 whole entry, looked up): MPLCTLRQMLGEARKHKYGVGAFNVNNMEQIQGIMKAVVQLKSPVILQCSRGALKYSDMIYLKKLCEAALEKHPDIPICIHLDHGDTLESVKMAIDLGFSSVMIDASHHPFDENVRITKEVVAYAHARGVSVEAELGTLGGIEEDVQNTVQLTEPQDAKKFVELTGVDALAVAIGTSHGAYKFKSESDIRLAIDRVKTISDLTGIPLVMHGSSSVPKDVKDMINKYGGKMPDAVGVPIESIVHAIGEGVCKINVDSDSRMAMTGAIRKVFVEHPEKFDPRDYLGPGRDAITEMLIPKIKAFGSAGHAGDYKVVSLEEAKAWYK
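Giardia FBPA (40 nM reagent) was preincubated 10 min at RT with compound (up to 57.5 uM final), then substrate plus GAPDH/TPI/NAD/arsenate coupling system with diaphorase/resazurin was added; resorufin fluorescence (525/598 nm) was read after 20 min.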
Pf growth 96h: Primary qHTS for delayed death inhibitors of the malarial parasite plastid, 96 hour incubation | AID 504834, 2011 | 320,000 compounds, 6.9% hits | Potency, µM (doses to about 28.7 µM), most hits filed as inhibitors | P. falciparum luciferase reporter growth, 96 h
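Two-generation exposure (96 h) targets delayed-death phenotype. Reporter parasites carrying integrated firefly luciferase, in red cells at 2% hematocrit and 0.05% parasitemia final, kept at 37 C, 5% CO2; luminescence loss indicates inhibition.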
NS1 inh: qHTS Assay for Inhibitors of Influenza NS1 Protein Function; Potency, µM (top dose mostly 46.1 µM); 270,000 compounds, 0.4% hits; calls by dose curve; further: actives are rising curves; nearly all actives have a fitted effect of over 50% in size
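Recovery from NS1-induced slow growth read by OD600 in budding yeast switched to galactose assay medium (pH 6.0, -URA) at 1:100 dilution. Compound 23 nl per well; the matching strain lacking NS1 serves as control.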
Pf growth 48h: Primary qHTS for delayed death inhibitors of the malarial parasite plastid, 48 hour incubation | 310,000 compounds, 5.9% hits | AID 504832, 2011 | P. falciparum luciferase growth in erythrocytes, 48 h | Potency, µM (titrated, usually from 28.7 µM), most hits filed as inhibitors
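Parasite viability was followed by luminescence of a genomically integrated firefly luciferase. Cultures held 0.1% parasitemia at 2% hematocrit (final), incubated under 5% CO2 at 37 C.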
CHX counter: Cycloheximide Counterscreen for Small Molecule Inhibitors of Shiga Toxin; max response, %; cell reporter, cycloheximide protein synthesis inhibition counterscreen; 300,000 compounds, 12% hits; in the data active means max response mostly above about 13%, no sharp cut-off; inactive means mostly below about 14%; further: read at 38.3 µM for the half of the compounds with a filed dose
Shiga toxin inh: A qHTS for Small Molecule Inhibitors of Shiga Toxin. inhibition, % at 38.7 µM. Vero cells, Shiga toxin protein synthesis inhibition reporter. 290,000 compounds, 9.2% hits; in the data active means inhibition mostly above about 28%, no sharp cut-off; inactive means mostly below about 43%
Flu NS1 inh: Assay for Inhibitors of Influenza NS1 Protein Function: Hit Validation; activity change, negative = inhibition, % at 32.9 µM; shares compounds with NS1 inh; influenza NS1 function cell assay, 15-point titration; 1,400 tested, under 10 active; calls by dose curve
PR8 titer: Assay for Inhibitors of Influenza NS1 Protein Function: Influenza virus replication assay in MDCK cells infected with virus A/PR/8/34 | shares compounds with NS1 inh | MDCK infected influenza A/PR/8/34, virus titer TCID50; stronger effect = lower value | virus titer (log TCID50), log10 TCID50 at 5 µM | 95 compounds, 30% hits | AID 504647, 2011; call rule not given here
Each line names hits and unclear results; the compound was inactive in the other large screens (follow-up assays come after a bar, where shown). Unless noted, the call rests on the fitted dose curve; in most records, active means well fitted curve in the direction sought with a large enough effect; inconclusive means small, poorly fitted or top-dose-only effect, or another doubt; inactive means no such curve, though single readings can be large; an effect the other way counts as inactive or inconclusive.

Cc1cnc(CNc2ncncc2-c2ccccc2CN(C)C)cn1	none (no result: Pf growth 96h, NS1 inh, Pf growth 48h, CHX counter, Shiga toxin inh)
O=C(Nc1ccc(O)c(-c2nc3ccccc3o2)c1)C1(c2ccc([N+](=O)[O-])cc2)CCCC1	Pf growth 96h inconclusive, NS1 inh 8.91µM, Pf growth 48h 7.38µM | Flu NS1 inh inactive
CSc1nc(C=Nc2ccccc2Cl)c(O)n1Cc1cccc(Cl)c1	none
COc1ccc(NS(=O)(=O)c2cccc(N/C(=N\S(=O)(=O)c3ccccc3)c3ccc(F)cc3)c2)cc1	Pf growth 96h inconclusive, NS1 inh 11.2µM, Pf growth 48h inconclusive | Flu NS1 inh inactive
COC(=O)c1cc(S(=O)(=O)N2CCN(c3cccc(OC)c3)CC2)cn1C	none (no result: FBPA Giardia inh)
S=c1ccss1	none (no result: Pf growth 96h, NS1 inh, Pf growth 48h, CHX counter, Shiga toxin inh)
CCOc1ccc2nc(Cl)c(C3CC(c4ccco4)=NN3S(=O)(=O)c3ccccc3)cc2c1 (stereo unspecified)	Pf growth 96h 7.4µM, NS1 inh 10µM, Pf growth 48h inconclusive, Shiga toxin inh active | Flu NS1 inh inactive
Cc1ccc(OCCC(=O)O)cc1	none
S=C(Nc1ccc(Oc2ccc(NC(=S)NC3CCCCC3)cc2)cc1)NC1CCCCC1	NS1 inh 11µM, Pf growth 48h inconclusive | Flu NS1 inh inactive
COc1ccc(OC)c(/C=C/C(=O)OCC(=O)Nc2nnc(-c3ccccc3)o2)c1	Pf growth 48h inconclusive (no result: FBPA Giardia inh, NS1 inh, CHX counter, Shiga toxin inh)
CN(Cc1ccccc1)C(=O)CN1C(=O)c2ccccc2C1=O	none (no result: Shiga toxin inh)
CCN(CC)C(=O)CSC1=Nc2ccccc2C2=NC(c3ccccc3)C(=O)N12 (stereo unspecified)	NS1 inh 2.82µM (no result: Pf growth 96h, Pf growth 48h) | Flu NS1 inh inactive
COc1ccc(-n2c(=S)[nH]c3cc(C(=O)NCc4ccco4)ccc3c2=O)c(OC)c1	FBPA Giardia inh inconclusive, Pf growth 96h inconclusive, NS1 inh 12.6µM (no result: Pf growth 48h) | Flu NS1 inh inactive
CC(=O)c1ccc(N2CCN(C(=O)c3cc(-c4ccc5c(c4)OCO5)nc4ccccc34)CC2)cc1	NS1 inh 12.6µM, Pf growth 48h 6.57µM, CHX counter 20.4, Shiga toxin inh 36.2 | Flu NS1 inh inactive | PR8 titer inactive
COC(=O)c1ccc(OC)c(CSc2nnc(COc3ccccc3)o2)c1	none
O=C(O)c1c[nH]c2c(ccc3[nH]cc(C(=O)O)c(=O)c32)c1=O	none (no result: FBPA Giardia inh, Pf growth 96h, Pf growth 48h, CHX counter, Shiga toxin inh)
CCOc1ccc2[nH]c(C)c(CN3CCCCCC3)c(=O)c2c1	Pf growth 96h inconclusive
O=C(c1cc(NC(=O)C23CC4CC(CC(C4)C2)C3)cc(NC(=O)C23CC4CC(CC(C4)C2)C3)c1)N1CCCCC1	Pf growth 96h 1.5µM, NS1 inh 11µM, Pf growth 48h 1.9µM | Flu NS1 inh inactive
N#CCC(=O)Nc1sc2c(c1C(N)=O)CCCC2	FBPA Giardia inh inconclusive, NS1 inh 8.9µM | Flu NS1 inh inactive
COC(=O)c1ccc(C(NC(=O)OCc2ccccc2)/C(C)=C/[C@@H](C)C(=O)NCc2nc3ccccc3s2)cc1 (stereo partly specified)	none (no result: Pf growth 96h, NS1 inh, Pf growth 48h, CHX counter, Shiga toxin inh)
CCCOP(=O)(c1ccc(N(C)C)cc1)C(Nc1ccccc1)c1ccc(N(C)C)cc1 (stereo unspecified)	Pf growth 96h 8.3µM, NS1 inh 20µM, Pf growth 48h 2.6µM | Flu NS1 inh inactive
COc1ccccc1NS(=O)(=O)c1ccc(Cl)c(NC(=S)NC(=O)C2CCCC2)c1	NS1 inh 12.6µM | Flu NS1 inh inactive
O=C(CSc1nnc(Nc2ccccc2F)s1)NC1CC1	none (no result: FBPA Giardia inh, NS1 inh, CHX counter, Shiga toxin inh)
CCC(CO)NC(=O)[C@@H]1C=C2c3cccc4[nH]cc(c34)C[C@H]2N(C)C1 (stereo partly specified)	NS1 inh 35µM (no result: Pf growth 96h, Pf growth 48h, CHX counter, Shiga toxin inh) | Flu NS1 inh inactive
COc1ccccc1C(=O)Nc1ccnn1C1CCN(Cc2cnc(N(C)C)s2)CC1	none (no result: FBPA Giardia inh)
CCCOc1ccc(C(=O)Nc2cc(-c3nn4c(C)nnc4s3)ccc2C)cc1	NS1 inh 4.5µM (no result: Pf growth 48h) | Flu NS1 inh inactive
COc1ccc(-c2oc3cccnc3c2C#CCO)cc1	Pf growth 96h inconclusive
COc1ccc(OC)c(S(=O)(=O)N(C)CC(=O)Nc2ccc3c(c2)OCO3)c1	none (no result: Pf growth 96h)
Cc1ccc(C)c(S(=O)(=O)N2CCN(C(=O)Cn3cnc4c3c(=O)n(C)c(=O)n4C)CC2)c1	none (no result: FBPA Giardia inh)
COc1cc(NC(=O)CSc2nc3ccccc3n2-c2ccccc2)c(C)cc1[N+](=O)[O-]	Pf growth 96h inconclusive, NS1 inh 22.4µM, Pf growth 48h 11.7µM | Flu NS1 inh inactive | PR8 titer inactive
CC(C)N1CCN(c2ccc(S(=O)(=O)N3CCOCC3)cn2)CC1	Pf growth 96h inconclusive (no result: FBPA Giardia inh)
CCC[C@@H]1NC(=O)[C@@H](NC(C)=O)CSSC[C@@H](C(N)=O)NC(=O)CNC(=O)[C@H](Cc2c[nH]c3ccccc23)NC(=O)[C@H](CCCN=C(N)N)NC(=O)[C@H](Cc2ccc3ccccc3c2)NC(=O)[C@H](Cc2cnc[nH]2)NC(=O)[C@H](CCCN=C(N)N)NC1=O	none (no result: Pf growth 96h, NS1 inh, Pf growth 48h)
COc1ccc(NC(=O)CS(=O)c2ccc(Br)cc2)cc1 (stereo unspecified)	none (no result: FBPA Giardia inh)
COc1cc(OC)c(-n2cc(-c3ccc(OC)c(OC)c3)[nH]c2=S)cc1Cl	Pf growth 48h inconclusive
N#Cc1ccc(CN2CCCC3(CCN(C(=O)c4cc(C(F)(F)F)cc(C(F)(F)F)c4)CC3)C2)cc1	none (no result: Pf growth 96h, NS1 inh, Pf growth 48h, CHX counter, Shiga toxin inh)
COc1ccc(C(=O)N/N=C/c2ccc(OC(=O)c3ccccc3)cc2)cc1	none
Cc1cc(C)nc(OC(C(=O)O)C(OCCC(C)C)(c2ccccc2)c2ccccc2)n1 (stereo unspecified)	NS1 inh 2.5µM | Flu NS1 inh inactive
CC(C)(C)NC(=O)NC(=O)CN1CCN(c2cccc(Cl)c2)CC1	Pf growth 96h inconclusive, NS1 inh 7.9µM, Pf growth 48h inconclusive | Flu NS1 inh inactive | PR8 titer inactive
